Measured values as given in PubChem BioAssay AID652096 (National Center for Advancing Translational Sciences (NCATS), 2013).
Active and inactive are the calls of the source.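 Rule for the calls: active = fold change of 2 or more in glucocerebrosidase protein level on Western blot; inactive = the rest.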

Biological target: Lysosomal acid glucosylceramidase (Homo sapiens) (UniProt P04062)
Assay: Extended Characterization of Activators of N370S glucocerebrosidase as a Potential Chaperone Treatment of Gaucher Disease: Western Blot
Details: Patient cells, GCase protein level, hits give high values
From the text: Glucocerebrosidase (GCase) catalyzes the hydrolysis of beta-glucocerebroside to glucose and ceramide in lysosomes. Mutations in the glucocerebrosidase gene result in Gaucher disease, an autosomal recessive lysosomal storage disorder. Many of the mutations encountered in patients with Gaucher disease are missense alterations that may cause misfolding, decreased stability and/or mistrafficking of this lysosomal protein. […] These inhibitors include iminosugar analogs and other inhibitors that were discovered as part of previous work. However, the enhancement of enzyme activity by the chaperone action of an enzyme inhibitor must be balanced against the direct inhibition of the enzyme. […] In this extended characterization of our probe, we have further characterized the activity of our probe in relevant models. In this Western Blot assay, we examined the effects of compounds to increase GCase activity. NIH Chemical Genomics Center [NCGC] NIH Molecular Libraries Probe Production Centers Network [MLPCN] MLPCN Grant: MH086442 Assay Submitter (PI): Ellen Sidransky, NHGRI
The cells were plated and exposed to the compounds. Cells were harvested and the cell extracts were subjected to SDS-PAGE and Western blotting procedures to evaluate the extent of upregulation of GCase activity.

Lysosomal acid glucosylceramidase (Homo sapiens), sequence (P04062 40-536 N409S): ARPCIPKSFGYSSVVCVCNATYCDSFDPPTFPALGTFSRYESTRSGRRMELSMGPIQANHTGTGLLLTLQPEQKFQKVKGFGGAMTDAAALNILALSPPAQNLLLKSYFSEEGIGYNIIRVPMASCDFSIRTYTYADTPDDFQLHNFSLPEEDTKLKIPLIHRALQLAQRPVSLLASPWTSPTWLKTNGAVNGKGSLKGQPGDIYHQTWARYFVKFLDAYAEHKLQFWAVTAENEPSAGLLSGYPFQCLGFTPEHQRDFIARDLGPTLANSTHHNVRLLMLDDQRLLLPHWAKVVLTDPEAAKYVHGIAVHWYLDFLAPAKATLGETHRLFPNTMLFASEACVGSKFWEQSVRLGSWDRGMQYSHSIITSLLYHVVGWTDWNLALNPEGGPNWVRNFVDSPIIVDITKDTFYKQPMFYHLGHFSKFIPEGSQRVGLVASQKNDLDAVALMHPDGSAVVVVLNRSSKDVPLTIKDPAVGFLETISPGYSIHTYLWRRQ

SMILES	fold change
C#Cc1ccc(NC(=O)c2cnn3c(C)cc(C)nc23)cc1	2 (active)
